Assay results reported in PubChem BioAssay AID1159580 (chemical genetic matrix, 2015).
Several values for one entry are separate records, joined by “and”; a condition that tells them apart may be missing. Identical values can stand only once. Screen size: about 5,500 compounds; about 2,000 (36%) were called active. Roughly 18% stayed inconclusive and do not appear here. Rule as the data show it: active = normalized growth mostly below about 0.91 (no sharp cut-off); inconclusive = no clear call, values can overlap the other calls; inactive = mostly above about 0.92. The list shows a part of the results.

Assay: chemical genetic growth profiling, strain panel (AID 1159580);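 also: tested at 20 µM; growth read once vehicle control cultures reached saturation at 30 °C; 1 = growth at the plate median or of vehicle wells; lower values mean less growth of the strain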
Conditions: S. cerevisiae deletion strains, growth OD

Measured: normalized growth

O=C(O)CNCP(=O)(O)O
inactive: locus YAL013W, strain DEP1, stronger effect = lower value 0.998 | locus YAL021C, strain ccr4, stronger effect = lower value 1.04 | locus YAL026C, strain drs2, stronger effect = lower value 1.02 | locus YAL030W, strain snc1, stronger effect = lower value 1.02 | locus YBL061C, strain skt5, stronger effect = lower value 1.01 | locus YBR009C, strain hhf1, stronger effect = lower value 1.01 | locus YBR021W, strain FUR4, stronger effect = lower value 0.992 | locus YBR023C, strain chs3, stronger effect = lower value 1.02 | locus YBR171W, strain sec66, stronger effect = lower value 1.04 | locus YBR229C, strain ROT2, stronger effect = lower value 1 | locus YBR231C, strain swc5, stronger effect = lower value 1.02 | locus YBR279W, strain paf1, stronger effect = lower value 1.02 | locus YCL011C, strain gbp2, stronger effect = lower value 1.02 | locus YCL016C, strain dcc1, stronger effect = lower value 1.02 | locus YCL029C, strain bik1, stronger effect = lower value 1.01 | locus YCL061C, strain MRC1, stronger effect = lower value 1.01 | locus YCL069W, strain vba3, stronger effect = lower value 1.02 | locus YCR088W, strain abp1, stronger effect = lower value 1.01 | locus YDL005C, strain med2, stronger effect = lower value 1.03 | locus YDL035C, strain GPR1, stronger effect = lower value 1.02 | locus YDL040C, strain nat1, stronger effect = lower value 1.02 | locus YDL074C, strain BRE1, stronger effect = lower value 1.04 | locus YDL101C, strain DUN1, stronger effect = lower value 1.02 | locus YDL134C, strain PPH21, stronger effect = lower value 1.01 | locus YDL185W, strain tfp1, stronger effect = lower value 1.01 | locus YDL192W, strain arf1, stronger effect = lower value 1.01 | locus YDR001C, strain nth1, stronger effect = lower value 1.01 | locus YDR069C, strain doa4, stronger effect = lower value 1.02 | locus YDR101C, strain arx1, stronger effect = lower value 1 | locus YDR137W, strain rgp1, stronger effect = lower value 1.02 | locus YDR150W, strain NUM1, stronger effect = lower value 0.997 | locus YDR159W, strain sac3, stronger effect = lower value 1.02 | locus YDR162C, strain NBP2, stronger effect = lower value 1 | locus YDR195W, strain ref2 1.01 | locus YDR297W, strain sur2, stronger effect = lower value 1.01 | locus YDR318W, strain mcm21, stronger effect = lower value 1.02 | locus YDR334W, strain swr1, stronger effect = lower value 1.03 | locus YDR335W, strain msn5, stronger effect = lower value 1.02 | locus YDR388W, stronger effect = lower value 1.01 | locus YDR392W, strain spt3, stronger effect = lower value 1.03 | locus YDR502C, strain sam2, stronger effect = lower value 1.01 | locus YEL003W, strain gim4, stronger effect = lower value 1.01 | locus YEL037C, strain rad23, stronger effect = lower value 1.01 | locus YEL061C, strain CIN8 (second series), stronger effect = lower value 1.02 | locus YEL061C, strain CIN8, stronger effect = lower value 0.998 | locus YER015W, strain faa2, stronger effect = lower value 1.02 | locus YER016W, strain bim1, stronger effect = lower value 1.01 | locus YER110C, stronger effect = lower value 1.02 | locus YER111C, strain swi4, stronger effect = lower value 1.01 | locus YER155C, strain BEM2 (second series), stronger effect = lower value 1.02 | locus YER155C, strain BEM2, stronger effect = lower value 1.01 | locus YER167W, strain BCK2, stronger effect = lower value 0.999 | locus YFR010W, strain ubp6, stronger effect = lower value 1.02 | locus YGL078C, strain dbp3, stronger effect = lower value 1.01 | locus YGL086W, strain mad1, stronger effect = lower value 1 | locus YGL167C, strain pmr1, stronger effect = lower value 1.02 | locus YGL173C, strain kem1, stronger effect = lower value 1.01 | locus YGL227W, strain vid30, stronger effect = lower value 1.02 | locus YGL240W, strain doc1, stronger effect = lower value 1.02 | locus YGL248W, strain PDE1, stronger effect = lower value 1.02 | locus YGL253W, strain hxk2, stronger effect = lower value 1.01 | locus YGR078C, strain PAC10, stronger effect = lower value 1.01 | locus YGR135W, strain pre9, stronger effect = lower value 1.02 | locus YGR229C, strain SMI1, stronger effect = lower value 1.02 | locus YGR252W, strain gcn5, stronger effect = lower value 1.01 | locus YHR013C, strain ard1, stronger effect = lower value 1.06 | locus YHR027C, strain rpn1, stronger effect = lower value 1 | locus YHR030C, strain SLT2, stronger effect = lower value 1.01 and 0.97 | locus YHR079C, strain IRE1 (second series), stronger effect = lower value 1.01 | locus YHR079C, strain IRE1, stronger effect = lower value 0.992 | locus YHR094C, strain hxt1, stronger effect = lower value 1 | locus YHR129C, strain ARP1, stronger effect = lower value 1.01 | locus YHR142W, strain chs7, stronger effect = lower value 1.02 | locus YHR200W, strain rpn10, stronger effect = lower value 1.01 | locus YIL066C, strain RNR3, stronger effect = lower value 1.02 | locus YIL073C, strain SPO22, stronger effect = lower value 1.08 | locus YIL125W, strain kgd1, stronger effect = lower value 1.01 | locus YIR030C, strain dcg1, stronger effect = lower value 1.01 | locus YJL092W, strain hpr5, stronger effect = lower value 1.02 | locus YJL095W, strain BCK1 (second series), stronger effect = lower value 1.01 | locus YJL095W, strain BCK1, stronger effect = lower value 1.01 and 0.975 | locus YJL115W, strain asf1, stronger effect = lower value 1.02 | locus YJL129C, strain trk1, stronger effect = lower value 1.03 | locus YJL134W, strain LCB3, stronger effect = lower value 1.01 | locus YJL154C, strain vps35, stronger effect = lower value 1.02 | locus YJL164C, strain tpk1, stronger effect = lower value 1.02 | locus YJL166W, strain qcr8, stronger effect = lower value 1.02 | locus YJL168C, strain set2, stronger effect = lower value 1.01 | locus YJL187C, strain SWE1 (second series), stronger effect = lower value 1.01 | locus YJL187C, strain SWE1, stronger effect = lower value 1.01 | locus YJR043C, strain POL32, stronger effect = lower value 1.01 | locus YJR066W, strain TOR1, stronger effect = lower value 0.926
